Reference: PubChem BioAssay AID430 (Sanford-Burnham Center for Chemical Genomics, 2006)
The whole screen tested about 63,000 compounds, of which about 1,100 (1.7%) were called active. This is one part of a sample in which actives are shown more often than they occur. Measured potencies and affinities stand elsewhere. Values without a mark were called inactive. No stated cut-off is given here; in the data, active means cytotoxicity above about 50%; inactive means the rest.

Assay: cytotoxicity in HPDE-C7 cells, cell-based, fluorescence, HTS (AID 430);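 further: cells exposed to compound for 48 hours before viability readout; 0% = vehicle and 100% = reference cytotoxic drug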
Details: HPDE-C7 pancreatic duct cells viability, at 10 µM, hits give high values

Point of comparison: `C=C(C)COc1ccc(-c2nc(N)nc(C)c2Oc2ccccc2OC)c(O)c1`, cytotoxicity -1.3%. Against it:
- CCOC(=O)c1[nH]c2ccc(Br)cc2c1NC(=O)CCN1CCCCC1 — higher, 0.6%
- Cc1ccc2c(c1)nnn2C1CCN(CC(=O)Nc2ccccc2N2CCOCC2)CC1 — higher, 11%
- Cc1c(NC(=O)Nc2cccc(Cl)c2)c(=O)n(-c2ccccc2)n1C — lower, -2.1%
- Cc1c(NC(=O)c2ccc(=O)oc2)c(=O)n(-c2ccccc2)n1C — lower, -6.7%
- Cc1c(NC(=O)Nc2ccc(Cl)cc2)c(=O)n(-c2ccccc2)n1C — lower, -19.8%
- Cc1c(NC(=O)c2ccc(Br)o2)c(=O)n(-c2ccccc2)n1C — lower, -3.4%
- O=C(CSc1ccc2nnc(-c3ccccn3)n2n1)NCc1ccc2c(c1)OCO2 — lower, -15.3%
- CCCC(=O)Nc1ccccc1-c1nnn(CC(=O)Nc2ccc(OC)cc2)n1 — lower, -30.9%
- COc1ccc(C(=O)CSc2nnc(-c3ccccn3)n2Cc2ccco2)cc1 — lower, -5%
- O=C(CSc1nnc(-c2cc3ccccc3cc2O)n1Cc1ccco1)c1ccc(F)cc1 — lower, -5.2%
- CCN(CCNC(=O)c1cccc(N2CCCC2=O)c1)c1ccccc1 — lower, -9.5%
- CCCCc1cc(=O)oc2cc(C)c(CN3CCCC3)c(O)c12 — lower, -12.4%
- CCc1cc(=O)oc2cc(C)cc(O)c12 — higher, 0%
- CCOc1ccc(CCNC(=O)Cn2c(-c3nonc3N)nc3ccccc32)cc1OCC — lower, -22.9%
- Nc1nonc1-c1nc2ccccc2n1Cc1ccccc1 — lower, -38.3%
- COC(=O)c1ccccc1NC(=O)Cn1c(-c2nonc2N)nc2ccccc21 — higher, 47%
- Nc1nonc1-c1nc2ccccc2n1CC(=O)NC1CCCC1 — higher, 0%
- COc1ccc(CCNC(=O)Cn2c(-c3nonc3N)nc3ccccc32)cc1OC — higher, 6.6%
- COc1cc(Cn2c(-c3nonc3N)nc3ccccc32)ccc1C — higher, 30.4%
- CC(=O)N1CCN=C1SCc1ccccc1 — higher, 3%
- Cc1cc(C(=O)N2CC(C)CC(C)C2)n(-c2ccccc2)n1 (stereo unspecified) — lower, -6.9%
- Cc1nc2ccccc2c(=O)n1NC(=O)c1ccc(F)cc1Cl — higher, -0.2%
- COc1ccc2nc(NC(=O)c3ccc4ncsc4c3)sc2c1 — higher, 0.5%
- CCOc1cccc(CN2CCN(c3cccc(C(F)(F)F)c3)CC2)c1O — lower, -3.2%
- CCOC(=O)C1=C(CSc2nc(-c3ccncc3)ccc2C#N)OC(N)=C(C#N)C1c1cccnc1 (stereo unspecified) — higher, 4%
- CCOC(=O)C1=C(C)OC(N)=C(C#N)C1c1ccc(OC)c(C)c1OC (stereo unspecified) — the same, -1.3%
- CCOC(=O)C1=C(CSc2nc3c(cc2C#N)CN(C)CC3)OC(N)=C(C#N)C1c1ccccc1 (stereo unspecified) — higher, 3.4%
- CCOC(=O)C1=C(CSc2nc(C)cc(C)c2C#N)OC(N)=C(C#N)C1c1cccs1 (stereo unspecified) — lower, -28.5%
- CC(c1ccco1)N(C(=O)CSc1ccc(Br)cc1)c1ccccn1 (stereo unspecified) — higher, 9.1%
- CCCCOC(=O)C(C)Nc1n[nH]c(=O)[nH]c1=O (stereo unspecified) — higher, 8.9%
- Cc1cc(C)n(S(=O)(=O)c2ccc3ccccc3c2)n1 — higher, 28.5%
- COC(=O)C1=C(CSCc2ccco2)NC(=O)NC1c1cc(C)ccc1C (stereo unspecified) — lower, -3.6%
- c1ccc(-c2noc(CN3CCN(c4ccccc4)CC3)n2)cc1 — lower, -1.5%
- COc1cccc(CNC(=O)C2CCN(S(=O)(=O)c3ccc4c(c3)CCC(=O)N4)CC2)c1 — lower, -2.9%
- c1coc(CNc2nc(N3CCCCC3)nc3ccccc23)c1 — higher, 25.2%
- Oc1ccccc1-c1nc(NCc2ccco2)c2ccccc2n1 — higher, 0.8%
- O=C(Cn1ncc2c(=O)oc3ccccc3c21)N1CCc2ccccc2C1 — lower, -15.7%
- N#Cc1c(N)oc(-c2ccccc2)c1-c1ccccc1 — lower, -7.1%
- N#Cc1c(/N=C/N2CCCC2)oc(-c2ccccc2)c1-c1ccccc1 — higher, 13.1%
- CCC(=O)N1CCN(c2ccc(NC(=O)c3ccc4c(c3)OCO4)cc2)CC1 — lower, -5.7%
- COc1ccc(CN(C(=O)c2ccccc2OC)C2CCS(=O)(=O)C2)cc1 (stereo unspecified) — higher, -0.4%
- CCN(CC)C(=O)CSc1nnc(-c2ccccc2)n1N — lower, -1.9%
- O=c1[nH]c2ccccc2n1CCCN1CCN(C(c2ccccc2)c2ccccc2)CC1 — lower, -7.2%
- O=C(NC1CCCCC1)N1CCC(n2c(=O)[nH]c3ccccc32)CC1 — lower, -3.9%
- O=C1CC(c2ccccc2)Sc2ccccc2N1 (stereo unspecified) — lower, -15%
- Cn1cccc1CNC(=O)Nc1ccc(Cl)cc1 — lower, -23.2%
- C=C(C)COc1ccc(-c2nc(N)ncc2Oc2ccccc2OC)c(O)c1 — higher, 0.9%
- CCOc1ccc(-c2n[nH]c(C)c2Oc2ccccc2OC)c(O)c1 — lower, -2.5%
- C=C(C)COc1ccc(-c2ncncc2Oc2ccc(OC)cc2)c(O)c1 — higher, 1.9%
- CC(C)Cc1ccc(C#N)c(SCC(N)=O)n1 — lower, -5.5%

With `Cc1c(NC(=O)Nc2ccc(Cl)c(Cl)c2)c(=O)n(-c2ccccc2)n1C` the cytotoxicity was 65.8% (active).
With `COc1ccc(C(=O)CSc2nnc(-c3cc4ccccc4cc3O)n2Cc2ccco2)cc1` the cytotoxicity was 55.6% (active).
For `CCCCCc1cc(O)c2c(C)cc(=O)oc2c1`, the cytotoxicity was 50.3% (active).
With `CCOC(=O)c1ccccc1NC(=O)Cn1c(-c2nonc2N)nc2ccccc21` the cytotoxicity was 67.8% (active).
For `CCCCOc1ccccc1NC(=O)Cn1c(-c2nonc2N)nc2ccccc21`, the cytotoxicity was 55.1% (active).
With `COc1cccc(Cn2c(-c3nonc3N)nc3ccccc32)c1` the cytotoxicity was 53.8% (active).
For `CCOC(=O)C1=C(CSc2nc3c(cc2C#N)CCC3)OC(N)=C(C#N)C1c1ccccc1` (stereo unspecified), the cytotoxicity was 101% (active).
With `CCOC(=O)C1=C(CSc2nc(C)ccc2C#N)OC(N)=C(C#N)C1c1cccc(OC)c1OC` (stereo unspecified) the cytotoxicity was 59.3% (active).
In the case of `N#Cc1c(/N=C/c2ccco2)oc(-c2ccccc2)c1-c1ccccc1`, the cytotoxicity is reported as 70% (active).
For `C=C(C)COc1ccc(-c2n[nH]c(C)c2Oc2ccccc2OC)c(O)c1`, the cytotoxicity was 61.3% (active).
